High-throughput results: PubChem, National Center for Advancing Translational Sciences (NCATS)
GALC G270D up: raises human GALC G270D mutant activity in cells | P54803 | 145M-Twi-hGALC-G270D cells (Twitcher mouse brain line with human GALC G270D), HMU-beta-Gal fluorescence, 48 h | Potency, µM (highest dose often 57.5 µM), actives largely listed as activators | 45,000 tested, 0.1% active | AID 1159614; further: potency means the concentration at half of the fitted maximal effect; 0% is about no effect; nearly all actives have a fitted effect of over 65% in size
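Live 145M-Twi cells (Twitcher mouse brain-derived, GALC-null) stably expressing human GALC-G270D, with a wild-type GALC line, were compound-treated. Residual GALC activity was then read as fluorescence from 0.1 mM final HMU-β-gal at pH 5.2; higher signal means activation.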
FH mod: Identification of activators of human fumarate hydratase by quantitative high-throughput screening | Fumarate hydratase, mitochondrial (Homo sapiens), P07954 | FH coupled MDH/diaphorase resazurin fluorescence, 15 min | Potency, µM (series often up to 79.9 µM), without a hit: at the top dose activity change, negative = inhibition, actives largely listed as inhibitors | 54,000 tested, 0.22% active | AID 1347055, 2019; further: potency means the concentration at half of the fitted maximal effect; on the % scale 0 is the no-effect control and ±100 the full control effect; the screen sought activators but most active calls are inhibition curves; nearly all actives have a fitted effect of over 45% in size
DRV1 agonist: activates human resolvin D1 receptor GPR32. 48,000 tested, 2.5% active. O75388. CHO-K1 GPR32 beta-arrestin PathHunter luminescence, 90 min; zero percent set by DMSO-only wells. activation, % at 76.9 µM;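 active means activation of at least 60% and not above a set upper limit, about 1 call in 100 departs from these limits; inconclusive means activation of 40% to 60%, or above that upper limit; inactive means activation under 40%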; further: 0% is about no effect
Target sequence (O75388 whole entry, looked up): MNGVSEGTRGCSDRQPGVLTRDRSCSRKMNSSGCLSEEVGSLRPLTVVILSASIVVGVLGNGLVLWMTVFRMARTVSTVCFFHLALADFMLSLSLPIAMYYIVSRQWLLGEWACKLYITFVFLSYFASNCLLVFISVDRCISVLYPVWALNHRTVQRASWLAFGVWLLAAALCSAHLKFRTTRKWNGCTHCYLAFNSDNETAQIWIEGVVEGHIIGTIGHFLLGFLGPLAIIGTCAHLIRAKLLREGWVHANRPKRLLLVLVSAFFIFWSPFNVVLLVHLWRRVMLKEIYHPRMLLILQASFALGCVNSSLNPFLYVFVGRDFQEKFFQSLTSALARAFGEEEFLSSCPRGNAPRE
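Luminescent readout of beta-Gal complementation quantifies ligand-induced beta-arrestin association with GPR32 in CHO-K1 cells; 90 min compound incubation at 37 °C, detection 1 h at room temperature.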
SKOV3 invasion: blocks SKOV3ip1 adhesion and invasion in omental model. SKOV3ip1-GFP adhesion/invasion on 3D omental model, fluorescence. Potency, µM (series often up to 45.8 µM), inactives show at the top dose activity change, negative = inhibition, hits mostly inhibitors. AID 1963576. 46,000 tested, 0.1% active;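 further: potency means the concentration at half of the fitted maximal effect; plate controls were DMSO wells for no effect and tomatine positive control wells for full effect; nearly all actives have a fitted effect of over 65% in size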
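Primary human omental fibroblast/mesothelial 3D culture pre-formed 48 h. SKOV3ip1-GFP cells added with compounds (0.36-46 umol/L), incubated 2 h RT/16 h 37 C, fixed; GFP cells quantified at 488/509 nm.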
Active calls of the source: *; i = inactive; ? = inconclusive; nt = not tested or not shown; [ ] = another dose, or the depositor's remark. Sampled rows, rich in hits. Any-hit rate of the full collection: about 2.9%. Unless noted, the call rests on the fitted dose curve; in most records, active means well fitted curve in the direction sought with a large enough effect; inconclusive means small, poorly fitted or top-dose-only effect, or another doubt; inactive means no such curve, though single readings can be large; an effect the other way counts as inactive or inconclusive.

SMILES | GALC G270D up | FH mod | DRV1 agonist | SKOV3 invasion
COc1cc(NC(=O)CSc2nc(-c3ccco3)cc(C(F)(F)F)n2)cc(OC)c1OC | i | -9% | 7 | -13%
COc1ccc(NC(=O)[C@H]2O[C@@H]3OC(C)(C)O[C@@H]3[C@H]3OC(C)(C)O[C@H]32)c(OC)c1 | i | -6% | 97* | 7%
Cc1ccc(NC(=O)CN2C(=O)COc3ccc(S(=O)(=O)NC4CCCC4)cc32)cc1Cl | i | -20% | 106* | 0%
CC(=O)c1cccc(NC(=O)C2CCN(c3nnc(-n4cccc4)s3)CC2)c1 | i | 4% | ? | -8%
COc1cc(OC)c(C(=O)NCc2nc(-c3ccccc3)no2)cc1OC | i | -23% | 71* | i
CCN(CC)CCCNC(=O)c1ccc(-c2nc(CN3CCc4ccccc43)c(C)o2)cc1 | i | -3% | 95* | ?
CN(C1CCCCC1)S(=O)(=O)c1ccc(C(=O)Nc2sc3c(c2C(N)=O)CC(C)(C)NC3(C)C)cc1 | i | -6% | 118* | i
CCC(C)n1c(=N)c(C(=O)NC2CCCCC2)cc2c(=O)n3cc(C)ccc3nc21 (configuration not stated) | 32µM* | -2% | 6 | 24%
O=c1cc[nH]c(=S)[nH]1 | i | -15%[53.3 µM] | 68* | nt
C=CCC/C=C/C#CCCCCCCCC[C@H]1C(=O)O[C@H](C)[C@@H]1O | nt | -17%[53.3 µM] | nt | nt
CC(=O)O[C@@H](CO[C@@H]1O[C@H](CO)[C@H](O)[C@H](O)[C@H]1O)[C@]1(C)C=C2CC[C@@H]3C(C)(C)[C@@H](O)CC[C@@]3(C)[C@@H]2CC1 | nt | -1%[53.3 µM] | nt | nt
CSc1nc(N)c2ncn([C@@H]3O[C@H](COP(=O)(O)OP(=O)(O)OP(=O)(O)O)C(O)[C@H]3O)c2n1 (some centres not stated) | nt | -3%[53.3 µM] | nt | nt
COc1ccc(-n2ccnc(NCc3ccccc3Cl)c2=O)cc1OC | i | 8% | 6 | -2%
CCOc1ccccc1N1CC(c2nc3ccccc3n2CCCOc2ccc(OC)cc2)CC1=O (configuration not stated) | i | -13% | 1 | 7%
CO[C@@H](C(=O)N1Cc2[nH]nc(NC(=O)c3ccc(N4CCN(C)CC4)cc3)c2C1)c1ccccc1 | nt | 10%[53.3 µM] | nt | 13µM*
CCCC(N[C@@H](C)C(=O)N1[C@H](C(=O)O)C[C@@H]2CCCC[C@@H]21)C(=O)OCC (some centres not stated) | nt | 7% | nt | nt
COc1cc(CNCCSc2nnnn2C)cc(Cl)c1OCc1ccccc1 | i | -5% | 89* | i
Cc1ccc(C(=O)/C=C/c2ccccc2)s1 | nt | -19% | nt | nt
COc1ccc(NS(=O)(=O)c2sc3ccc(Cl)cc3c2C)cc1N1CCNCC1 | nt | -13% | nt | nt
Cc1cc(=O)oc2c(C=O)c(O)ccc12 | nt | -11% | nt | nt
Cc1ccc(C(=O)Nc2noc3ccccc23)cc1 | nt | 0% | nt | nt
CC1C=CC2CCCCC2C1CCC1CC(O)CC(=O)O1 (configuration not stated) | nt | 1% | nt | nt
O=C(c1cn(Cc2cncn2Cc2ccc(Br)cc2)cc1-c1cccc2ccccc12)N1CCOCC1 | nt | -6% | nt | nt
CCOc1ccc(NC(=O)c2sc3ccccc3c2Cl)cc1 | nt | nt | 70* | -4%
CSc1ccc(CCNC(=O)Cn2ncc3c(=O)oc4ccccc4c32)cc1 | i | -1% | 67* | i
SMILES | GALC G270D up | FH mod | DRV1 agonist | SKOV3 invasion
Cc1ccc(NC(=O)/C(C#N)=C/c2cc(C)n(-c3ccc(Br)cc3)c2C)cc1C | i | -12% | 63* | ?
CCOc1ccc(-c2cc(CCCC(=O)NCCc3ccc(OC)c(OC)c3)no2)cc1 | i | -14% | 20 | i
COC(C)(C)CCn1nc(Nc2c(C)cccc2C)c2cnc(Nc3ccc(OCCN4CCCC4)c(F)c3)nc21 | nt | -13% | nt | nt
O=C(CN1C(=O)COc2ccc(Cl)cc21)Nc1cccc(F)c1 | i | -1% | -13 | -5%
CC(C)(C)C1CCc2c(sc(NC(=O)Cn3nnc(-c4ccccc4Cl)n3)c2C#N)C1 (configuration not stated) | i | ? | 89* | i
NC(=O)c1cnc(N[C@@H]2CCCC[C@H]2N)nc1Nc1cccc(-n2nccn2)c1 | nt | -16% | nt | nt
Cc1ccc(NS(=O)(=O)c2ccc3nc(-c4ccccc4)[nH]c3c2)c(Cl)c1 | i | -13% | 104* | ?
N=c1n(CCN2CCCCC2)c2ccccc2n1CC(O)COc1ccc(Cl)cc1Cl (configuration not stated) | i | -8% | 70* | ?
CC(C)(C)c1ccc(S(=O)(=O)c2cnc(SCC(=O)Nc3ccc(F)c(Cl)c3)[nH]c2=O)cc1 | i | ? | -13 | -8%
COc1c(C(C)C)c(O)c(O)c2c1C(OC)[C@H]1OC(=O)[C@@]23CCCC(C)(C)[C@H]13 (some centres not stated) | nt | 13µM* | nt | nt
O=C(Cc1ccc(F)cc1)NCCc1csc2nc(-c3ccccc3F)nn12 | i | -11% | 62* | -4%
Cc1cccc(NC(=O)C2(C)Cc3ccccc3C(=O)O2)c1 (configuration not stated) | i | 3% | -5 | -5%
N#C/C(=C\c1ccc(-c2cc(Cl)ccc2Cl)o1)C(=O)Nc1ccccc1C(=O)O | i | -18% | 111* | -30%
Cc1ccccc1-c1nc2scc(CCNS(=O)(=O)c3ccccc3)n2n1 | i | -25% | 75* | -2%
Cc1ccc(CNC(=O)c2ccc(-c3nc(CS(=O)(=O)c4ccc(C)cc4)c(C)o3)cc2)cc1 | ? | ? | 110* | 3%
O=C(NCc1cccc(Cl)c1)C1CCN(c2nn3cc(-c4ccc(F)cc4)nc3s2)CC1 | i | 0% | 62* | 0%
N#Cc1ccnc(Nc2cc(C3CCN(C4COC4)CC3)cc(N3CCC(F)(F)C3)n2)c1 | nt | -5% | nt | nt
Cc1ccccc1OCc1cc(=O)n2c(-c3ccccc3)csc2n1 | i | 1% | 32 | -30%
Nc1nc(SCC(=O)Nc2cccc(C(F)(F)F)c2)n[nH]1 | i | -3% | 15 | 2%
C=C[C@]1(C)C[C@H](O)[C@@H]2[C@H](OC(=O)[C@@H]2C)C1/C(C)=C/O[C@@H]1O[C@H](CO)[C@@H](O)[C@H](O)[C@H]1O (some centres not stated) | nt | 6%[53.3 µM] | nt | nt
O=C(C1CC1)N1CCc2cc(Br)cc(S(=O)(=O)Nc3ccc(C(F)(F)F)cc3)c21 | i | -14% | 65* | i
CCc1ccc(NS(=O)(=O)c2ccc(NC(=O)N3CCCC3)cc2)cc1 | i | -3% | 69* | i
Clc1ccc(-c2noc3ncnc(N4CCCCC4)c23)cc1 | i | -10% | 83* | -3%
Nc1n[nH]c(N)c1N=Nc1ccc(O)cc1 | nt | -15% | nt | nt
CC(=O)C1CCC(=O)N1Cc1ccccc1 (configuration not stated) | nt | 4% | nt | nt
